Experimental data taken from PubChem BioAssay (NCI).
Compounds without any hit were thinned out: in the full panel of roughly 83,000, 20% have a hit.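 Activity criterion: percent growth below 10, measured after cells in 96-well plates were exposed to a single compound concentration for 48 hours.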 Values without a mark were called inactive. The source made the active and inactive calls.

Each compound was assayed on MDA-MB-468 breast (assay: NCI-60 one-dose screen, 48 h (100 = growth as untreated, 0 = no growth, -100 = all killed)). Settings: 10 µM unless noted.
For `CS(=O)(=O)Nc1cc(-c2ccc3ncnc(Nc4cccc(Cl)c4)c3c2)cnc1Cl`, the growth was -55.7% (active). With `O=c1cc(-c2nccc3c2[nH]c2ccccc23)c2cc(Cl)ccc2o1` the growth was 2.37% (active). With `CCOc1ccc(-c2cnnn2-c2nonc2-n2cccc2)cc1` the growth was 10.6%. In the case of `CC(=O)/C(=C\c1c(-c2ccccc2)[nH]c2ccccc12)S(=O)(=O)c1ccccc1`, the growth is reported as 6.12% (active). For `CCC(C)NCC(=O)O` (stereo not given), the growth was 100%. Compound `Cc1ccc2nc(-c3ccc(-n4on4-c4ccc(/C=C/c5ccc(-n6on6-c6ccc(-c7nc8ccc(C)cc8s7)cc6)cc5S(=O)(=O)O)c(S(=O)(=O)O)c4)cc3)sc2c1` has a growth of 114%. For `COc1ccc(/C=C(\C#N)c2cc(OC)c(OC)c(OC)c2)cc1`, the growth was -10.8% (active). With `COc1cc(OC)cc(-c2ccc(-c3ccc(C(=N)N)cc3)s2)c1` the growth was -81.3% (active). In the case of `Oc1cccc2c1NCCC2`, the growth is reported as -8.83% (active). Work on `CN1C(=O)/C(=C/c2nc(-c3cccc(F)c3)n3ccccc23)c2ccccc21` yielded a growth of 101%. For `CCCCC1(O)CCCCC1`, the growth was 94.9%. For `O=C1Nc2ccccc2C12C=C(c1ccccc1)Nc1c2c(-c2ccccc2)nn1-c1ccccc1` (stereo not given), the growth was 105%. `O=C(/C(=C(\C(=O)c1ccccc1)c1ccccc1)c1ccccc1)c1ccccc1` gave a growth of 47.9%. Compound `O=C(c1ccccc1)c1c(/C=C/c2ccccc2)nc2ccccc2c1/C=C/c1ccc(Br)cc1` has a growth of 94.3%. `COc1cc(C=C2C(=O)NC(=S)NC2=O)cc(CN2CCCC2)c1O` was tested, and the growth was 110%.
